Bioassay records: PubChem, National Center for Advancing Translational Sciences (NCATS)
An excerpt weighted towards active compounds, which were near 21% of everything screened.
TDP1 cell noCPT = qHTS for Inhibitors of human tyrosyl-DNA phosphodiesterase 1 (TDP1): qHTS in cells in absence of CPT | DT40 Tdp1-/- hTDP1 cells, no CPT, ATP luminescence, 48 h | 15% of 420,000 active | Potency, µM (series often up to 46.2 µM), without a hit: at the highest dose activity change, negative = growth inhibition, usual class: inhibitors; further: potency means the concentration at half of the fitted maximal effect; on the % scale 0 is the no-effect control and ±100 the full control effect; nearly all actives have a fitted effect of over 55% in size
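No-CPT arm: Tdp1-/-;hTDP1 DT40 cells (400/well) plus compounds, incubated ≥48 hr at 37 °C. Readout CellTiter-Glo luminescence.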
ClpP mod = qHTS Assay for Activators of ClpP. ATP-dependent Clp protease proteolytic subunit (Bacillus subtilis (strain 168)), P80244. 1.9% of 340,000 active. AID 651965, 2013. purified B. subtilis ClpP, FRET peptide cleavage, 20 min. Potency, µM (doses to about 57.5 µM), for the others: top-dose activity change, negative = active; active means well fitted falling curve with a large enough effect; inconclusive means small, poorly fitted or top-dose-only effect; inactive means no such curve, though single readings can be large or run the other way; further: potency means the concentration at half of the fitted maximal effect; the source files actives as falling curves though it sought activators and does not explain the sign; nearly all actives have a fitted effect of over 65% in size
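ClpP 10 microg/mL final, pH 8 Tris/KCl buffer with BSA, glycerol, Tween-20; compound pinned in; FRET-FV substrate; RT 20 min; Ex320/Em430; ΔFRET vs ADEP 5.8 microM, DMSO, no enzyme.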
IL1B secr inh = inflammasome signaling inhibition, IL-1 beta readout; THP-1 LPS/ATP IL-1B secretion, AlphaLISA, 16 h; hits give low values; 4.7% of 360,000 active; AID 743279; activity change, % at 57.5 µM; in the data active means activity change below about -50%; inconclusive means mostly about -30% to -49%; further: on the % scale 0 is the no-effect control and ±100 the full control effect
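THP-1 cells pretreated 1 hr with compounds (up to 57.5 uM final), then stimulated with LPS (250 ng/mL final) plus ATP (1.25 mM final); secreted IL-1B measured by AlphaLISA after 16 hr, decreased signal indicating inhibition.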
TDP1 cell CPT = DT40-hTDP1 cell growth loss with CPT; chicken DT40 Tdp1-/-;hTDP1 cells + 20 nM CPT, ATP luminescence, 48 h; Potency, µM (highest dose often 46.2 µM), inactives show at the highest dose activity change, negative = growth inhibition, actives largely listed as inhibitors; 12% of 420,000 active; further: potency means the concentration at half of the fitted maximal effect; on the % scale 0 is the no-effect control and ±100 the full control effect; nearly all actives have a fitted effect of over 55% in size
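Chicken DT40 Tdp1-/- cells complemented with human TDP1, 400 cells/well, exposed to compounds plus 20 nM camptothecin for at least 48 h at 37 C; viability read as ATP content by CellTiter-Glo luminescence.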
DRD3 antagonist = blocks the human D3 dopamine receptor. P35462. D3R cells, DiscoveRx beta-arrestin luminescence, antagonist mode; hits give low values. max response, negative = inhibition, %. 2.5% of 360,000 active. AID 652054; in the data active means max response below about -50%; inconclusive means no clear call, values can overlap the other calls; further: on the % scale 0 is the no-effect control and ±100 the full control effect
Target sequence (P35462 whole entry, looked up): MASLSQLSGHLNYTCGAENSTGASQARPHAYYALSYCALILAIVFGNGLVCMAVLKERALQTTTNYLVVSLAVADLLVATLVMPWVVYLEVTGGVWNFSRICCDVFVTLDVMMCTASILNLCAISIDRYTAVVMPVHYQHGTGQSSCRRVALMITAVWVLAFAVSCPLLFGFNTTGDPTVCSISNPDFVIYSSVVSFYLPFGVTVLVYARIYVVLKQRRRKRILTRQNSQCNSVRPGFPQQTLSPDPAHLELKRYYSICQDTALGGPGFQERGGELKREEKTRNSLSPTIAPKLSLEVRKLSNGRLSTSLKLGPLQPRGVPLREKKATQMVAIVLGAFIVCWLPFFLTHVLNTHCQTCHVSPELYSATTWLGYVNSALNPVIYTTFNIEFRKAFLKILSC
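Cells expressing the human receptor were seeded at 1500 cells/well, incubated overnight at 37 degrees C in 5% CO2, then exposed to library compounds with dopamine controls for 90 minutes at 37 degrees C before luminescent detection.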
D3 ag = activates the human D3 dopamine receptor; max activation, %; P35462; D3R DiscoveRx beta-arrestin cells, luminescence, 90 min; AID 652048; 0.58% of 410,000 active; in the data active means max activation above about 30%; further: 0% is about no effect
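Agonist mode: compounds and dopamine controls were applied to plated cells for 90 min at 37 degrees C after an overnight attachment at 1500 cells/well. Luminescent read-out followed 30 - 60 minutes at room temperature with DiscoveRx detection reagent.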
* hit, by the source's call; ? = inconclusive; / = no result given; [ ] = remark or other dose. Unless noted, the call rests on the fitted dose curve; in most records, active means well fitted inhibition curve with a large enough effect; inconclusive means small, poorly fitted or top-dose-only effect; inactive means flat fitted curve, though single readings scatter.

SMILES	TDP1 cell noCPT	ClpP mod	IL1B secr inh	TDP1 cell CPT	DRD3 antagonist	D3 ag
Cc1c(C#N)c2ccccc2n1CC(=O)O	-16%	-1%	18	-2%	?	-11
CCC1(C)NC(c2ccc3c(c2)OCO3)=CC(c2ccccc2O)N1 (centres undefined)	11µM*	-13%	/	?	/	/
CCCC(=O)Nc1ccc(-c2nc3ncccc3o2)cc1	-11%	4%	-26	2%	-11	10
COc1ccc(CNC(=O)CCn2c(=O)c3cccn3c3ccc(F)cc32)cc1OC	?	-2%	/	-46%	/	-8
C[C@@H]1Cn2cnc(C(=O)N[C@@H](Cc3c[nH]c4ccccc34)C(=O)OC(C)(C)C)c2C(=O)N1	?	-1%	35	-29%	12	13
CC(=O)N1CCc2cc(CNS(=O)(=O)c3ccccc3C(F)(F)F)ccc21	0%	0%	/	-2%	/	61*
COc1ccc2nc(-c3ccccc3)cc(C(=O)OCC(=O)NC3CC3)c2c1	0%	10µM*	25	11%	1	-8
CC(C)N1CCC1(C)C(=O)Nc1ccc2cn[nH]c2c1 (centres undefined)	-16%	0%	23	?	11	0
CC1OC(CC(=O)O)CC2=C1C(=O)c1c(O)cccc1C2=O (centres undefined)	0.065µM*	0%	-98*	0.1µM*	-94*	-23
CN(Cc1c(C(=O)N(C)Cc2ccccc2)nc2ccccn12)CC1Cc2ccccc2O1 (centres undefined)	15µM*	1%	1	18µM*	11	0
COc1ccccc1N1CCN(C(=O)COc2ccc(Cl)cc2Br)CC1	?	-1%	?	?	5	-1
COc1ccc(/C=N/NC(=O)CN2CCCc3ccccc32)c(OC)c1	?	/	21	8%	0	-3
CCOC(=O)c1ccc(CC(=O)c2oc3cc(O)ccc3c2C)o1	-20%	32µM*	-29	-8%	20	-4
COC1=C(C(=O)O)N2C(=O)[C@@H](NC(=O)[C@H](N)C3=CCC=CC3)[C@H]2SC1	-20%	/	/	-19%	/	-22
O=C(Nc1cccnc1Oc1ccc(Cl)cc1)c1cccc2ccccc12	?	/	-57*	-10%	1	0
CCN(Cc1ccccc1)c1ccc(/C=C/c2nccc3ccccc23)cc1	?	0%	/	13µM*	/	/
COc1ccc(N2CC(NC(=O)c3cc4ccccc4o3)CC2=O)cc1OC (centres undefined)	?	-4%	/	?	/	-3
Clc1ccc(-c2nnn3c2nc(N2CCCCC2)c2ccccc23)cc1	0%	-2%	/	1%	/	-1
COc1ccc2[nH]c3c(c2c1)CCN1C(=O)C(CC(=O)NCC24CC5CC(CC(C5)C2)C4)C[C@H](C(=O)N(C(C)C)C(C)C)[C@@]31C (some centres undefined)	?	-1%	-72*	?	-4	37*
O=[N+]([O-])c1ccc(CN2CCN(c3ccc(F)cc3)CC2)o1	19%	-2%	-4	-8%	-4	-1
COc1cccc(-c2ccc(O)c(CNCc3cccc(OC)c3OC)c2)n1	?	/	/	-5%[9.04 µM]	/	/
COc1ccc(N2CC(C(=O)Nc3nc4ccc(OC)cc4s3)CC2=O)cc1 (centres undefined)	?	/	-5	-3%	-7	0
O=C(NC1CCCCC1)c1ccc(CSc2nc3cccnc3n2Cc2ccc(F)cc2)cc1	13µM*	-8%	/	?	/	4
Cn1c(=O)c(CCc2ccccc2)nc2cncnc21	?	/	/	5%	/	/
O=C(Nc1cc(Cl)cc(Cl)c1)N1CCCN(Cc2ccccc2)CC1	?	0%	?	-14%	-80*	-32
